Assay [1] is described as follows: NCI Yeast Anticancer Drug Screen. Data for the rad50 strain (AID 155).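 Note: 0% = growth of vehicle-only cultures of the same strain.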 The note with it: S. cerevisiae rad50 strain growth inhibition, hits give high values. The method, boiled down: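 Inhibition values express reduced yeast growth in compound-treated cultures relative to vehicle-treated controls.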
Assay [2] is described as follows: NCI Yeast Anticancer Drug Screen. Data for the mec2-1 strain (AID 157). The note with it: S. cerevisiae mec2-1 strain, hits give high values. The method, boiled down: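 Yeast mec2-1 mutant treated with compound. Readout: growth inhibition vs vehicle controls.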
Assay [3] can be described thus: NCI Yeast Anticancer Drug Screen. Data for the sgs1 mgt1 strain (AID 161).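 Note: 0% = growth of cultures given vehicle only.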 The note with it: S. cerevisiae sgs1 mgt1 strain, hits give high values. The method, boiled down:
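Inhibition of yeast growth, normalised to vehicle-treated controls, is reported for a strain bearing genetic alterations in DNA damage repair.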

Assay [4] in a line: NCI Yeast Anticancer Drug Screen. Data for the cln2 rad14 strain (AID 165).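 Note: 0% = growth equal to vehicle treated cultures.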 The note with it: S. cerevisiae cln2 rad14 strain, hits give high values. The method, boiled down: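 cln2 rad14 yeast strain; compound exposure; growth inhibition read vs vehicle controls.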
Assay [5] can be described thus: NCI Yeast Anticancer Drug Screen. Data for the bub3 strain (AID 167). The settings on record: S. cerevisiae bub3 mutant strain, hits give high values. In outline: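 Steps: expose the mutant yeast strain to compound; grow alongside vehicle-treated cultures; measure growth; express inhibition against the vehicle cultures.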
A short description of assay [6]: NCI Yeast Anticancer Drug Screen. Data for the mlh1 rad18 strain (AID 175). The settings on record: S. cerevisiae mlh1 rad18 strain growth inhibition, hits give high values. In outline: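 Yeast w/ defined DNA-repair lesions; compound exposure; growth vs vehicle controls → % inhibition.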
[7] abbreviates: at 5.0 µM (retest, dose inferred, filed as 0.5).
[8] abbreviates: at 50.0 µM (retest, dose inferred, filed as 5.0).

The panel holds about 79,000 compounds, 15% with a hit somewhere; the sample as a whole holds those more often. Unmarked numbers belong to inactive results. Activity calls are given as the source filed them. Cut-off read from the data, not from the text of the source: active = growth inhibition above about 70%; inactive = the rest.

Regarding `O=[N+]([O-])c1ccc(C=NC2CCCCC2)c([N+](=O)[O-])c1`, the growth inhibition in assay [1] (setting [7]) was 0%; in assay [1] (setting [8]) it was 46%; in assay [1] (at 50.0 µM), 41%; in assay [2] (setting [7]) it was -1%; in assay [2] (setting [8]), 54%; in assay [2] (at 50.0 µM) it was 46%. Also, the growth inhibition in assay [3] (setting [7]) is 2%; in assay [3] (setting [8]), 69%; in assay [3] (at 50.0 µM), 59.5%; in assay [4] (setting [7]), -5%; in assay [4] (setting [8]), 25%; in assay [4] (at 50.0 µM) it was -0.85%. Besides, the growth inhibition in assay [5] (setting [7]) is 20%; in assay [5] (setting [8]) it was 83% (active); in assay [5] (at 50.0 µM) it was 55.5%; in assay [6] (setting [7]), -5%; in assay [6] (setting [8]), 85% (active); in assay [6] (at 50.0 µM), 73.3% (active).

`CCOC1=C(c2ccccc2)Sc2ccc(C)cc2C1c1ccc(C)cc1` (configuration not stated): the growth inhibition in assay [1] (setting [7]) was 15%; in assay [1] (setting [8]), 35%; in assay [1] (at 50.0 µM), 60.2%; in assay [2] (setting [7]), 0%; in assay [2] (setting [8]) it was 76% (active); in assay [2] (at 50.0 µM), 78.2% (active). Besides, the growth inhibition in assay [3] (setting [7]) is 10%; in assay [3] (setting [8]), 81% (active); in assay [3] (at 50.0 µM), 95.3% (active); in assay [4] (setting [7]), -4%; in assay [4] (setting [8]), 51%; in assay [4] (at 50.0 µM) it was 13.1%. For the same molecule, the growth inhibition in assay [5] (setting [7]) was -3%; in assay [5] (setting [8]), 61%; in assay [5] (at 50.0 µM), 90% (active); in assay [6] (setting [7]), -2%; in assay [6] (setting [8]) it was 81% (active); in assay [6] (at 50.0 µM) it was 82.9% (active).

As for `Cc1c2ccncc2cc2c1sc1ccncc12`, the growth inhibition was 97% (active) in assay [1] (setting [7]); 97% (active) in assay [1] (setting [8]); 91.2% (active) in assay [1] (at 50.0 µM); 95% (active) in assay [2] (setting [7]); 97% (active) in assay [2] (setting [8]); 93% (active) in assay [2] (at 50.0 µM). Moreover, the growth inhibition in assay [3] (setting [7]) is 94% (active); in assay [3] (setting [8]), 99% (active); in assay [3] (at 50.0 µM), 91.2% (active); in assay [4] (setting [7]), 87% (active); in assay [4] (setting [8]), 98% (active); in assay [4] (at 50.0 µM), 90.5% (active). Besides, the growth inhibition in assay [5] (setting [7]) was 96% (active); in assay [5] (setting [8]) it was 98% (active); in assay [5] (at 50.0 µM) it was 89.5% (active); in assay [6] (setting [7]) it was 96% (active); in assay [6] (setting [8]), 97% (active); in assay [6] (at 50.0 µM) it was 89.3% (active).

On to `Nc1ccc(S(=O)(=O)Nc2nc3ccccc3nc2N2CCCCC2)cc1`, for which the growth inhibition in assay [1] (setting [7]) was 29%; in assay [1] (setting [8]) it was 46%; in assay [1] (at 50.0 µM) it was 51.8%; in assay [2] (setting [7]), 35%; in assay [2] (setting [8]), 44%; in assay [2] (at 50.0 µM), 40.8%. Further, the growth inhibition is 32% in assay [3] (setting [7]); 94% (active) in assay [3] (setting [8]); 64.7% in assay [3] (at 50.0 µM); 36% in assay [4] (setting [7]); 91% (active) in assay [4] (setting [8]); 32.3% in assay [4] (at 50.0 µM). For the same molecule, the growth inhibition was 30% in assay [5] (setting [7]); 96% (active) in assay [5] (setting [8]); 76.4% (active) in assay [5] (at 50.0 µM); 44% in assay [6] (setting [7]); 60% in assay [6] (setting [8]); 85.9% (active) in assay [6] (at 50.0 µM).

For the molecule `Cc1ccc(C2(C)CC/C(=N/O)c3cc(C)c(C)cc32)cc1C` (configuration not stated), the growth inhibition in assay [1] (setting [7]) is 72% (active); in assay [1] (setting [8]) it was 89% (active); in assay [1] (at 50.0 µM) it was 90.5% (active); in assay [2] (setting [7]) it was 61%; in assay [2] (setting [8]), 88% (active); in assay [2] (at 50.0 µM), 90.8% (active). Besides, the growth inhibition in assay [3] (setting [7]) is 66%; in assay [3] (setting [8]), 90% (active); in assay [3] (at 50.0 µM), 88.7% (active); in assay [4] (setting [7]) it was 63%; in assay [4] (setting [8]), 91% (active); in assay [4] (at 50.0 µM), 91.2% (active). The growth inhibition in assay [5] (setting [7]) was 80% (active); in assay [5] (setting [8]), 92% (active); in assay [5] (at 50.0 µM) it was 87.9% (active); in assay [6] (setting [7]), 83% (active); in assay [6] (setting [8]), 92% (active); in assay [6] (at 50.0 µM) it was 90.5% (active).

Take `CCOC(=S)SSC(=S)NCCNC(=S)SSC(=S)OCC`: the growth inhibition in assay [1] (setting [7]) is 9%; in assay [1] (setting [8]), 40%; in assay [1] (at 50.0 µM), 70.7% (active); in assay [2] (setting [7]), 4%; in assay [2] (setting [8]), 72% (active); in assay [2] (at 50.0 µM), 36.5%. For the same molecule, the growth inhibition is 13% in assay [3] (setting [7]); 86% (active) in assay [3] (setting [8]); 79.8% (active) in assay [3] (at 50.0 µM); -1% in assay [4] (setting [7]); 30% in assay [4] (setting [8]); 73.1% (active) in assay [4] (at 50.0 µM). In addition, the growth inhibition in assay [5] (setting [7]) is 4%; in assay [5] (setting [8]), 91% (active); in assay [5] (at 50.0 µM), 2.55%; in assay [6] (setting [7]), 11%; in assay [6] (setting [8]) it was 78% (active); in assay [6] (at 50.0 µM), 76.4% (active).

As to `C=CCOc1cc(NC(=S)c2sccc2C)ccc1Cl`, the growth inhibition in assay [1] (setting [7]) was 3%; in assay [1] (setting [8]), 88% (active); in assay [1] (at 50.0 µM), 81.5% (active); in assay [2] (setting [7]) it was -5%; in assay [2] (setting [8]), 89% (active); in assay [2] (at 50.0 µM), 87.2% (active). Moreover, the growth inhibition was -9% in assay [3] (setting [7]); 88% (active) in assay [3] (setting [8]); 85% (active) in assay [3] (at 50.0 µM); 2% in assay [4] (setting [7]); 89% (active) in assay [4] (setting [8]); 80.2% (active) in assay [4] (at 50.0 µM). The growth inhibition was 28% in assay [5] (setting [7]); 94% (active) in assay [5] (setting [8]); 81.3% (active) in assay [5] (at 50.0 µM); 3% in assay [6] (setting [7]); 91% (active) in assay [6] (setting [8]); 81.9% (active) in assay [6] (at 50.0 µM).

Regarding `CC(=O)Nc1ccc(N=Cc2cc(Cl)cc(Cl)c2O)cc1`, the growth inhibition in assay [1] (setting [7]) was 82% (active); in assay [1] (setting [8]), 99% (active); in assay [1] (at 50.0 µM) it was 80.2% (active); in assay [2] (setting [7]), 90% (active); in assay [2] (setting [8]), 99% (active); in assay [2] (at 50.0 µM) it was 73.5% (active). Besides, the growth inhibition was 97% (active) in assay [3] (setting [7]); 95% (active) in assay [3] (setting [8]); 89.3% (active) in assay [3] (at 50.0 µM); 54% in assay [4] (setting [7]); 94% (active) in assay [4] (setting [8]); 53% in assay [4] (at 50.0 µM). The growth inhibition in assay [5] (setting [7]) was 97% (active); in assay [5] (setting [8]), 97% (active); in assay [5] (at 50.0 µM) it was 81.7% (active); in assay [6] (setting [7]), 80% (active); in assay [6] (setting [8]), 99% (active); in assay [6] (at 50.0 µM), 65.8%.

For `Cc1cccc(CC(C)(C)C)c1NC(=O)C(=O)C(C(=O)c1ccc2ccccc2c1)C1OC(=O)c2ccccc21` (configuration not stated), the growth inhibition in assay [1] (setting [7]) was 6%; in assay [1] (setting [8]), 78% (active); in assay [1] (at 50.0 µM), 52.8%; in assay [2] (setting [7]), -1%; in assay [2] (setting [8]), 92% (active); in assay [2] (at 50.0 µM), 23.6%. The growth inhibition in assay [3] (setting [7]) was 9%; in assay [3] (setting [8]), 92% (active); in assay [3] (at 50.0 µM), 36.3%; in assay [4] (setting [7]), -1%; in assay [4] (setting [8]), 76% (active); in assay [4] (at 50.0 µM), 12.8%. In addition, the growth inhibition in assay [5] (setting [7]) is 2%; in assay [5] (setting [8]) it was 93% (active); in assay [5] (at 50.0 µM), 52.1%; in assay [6] (setting [7]), -1%; in assay [6] (setting [8]) it was 86% (active); in assay [6] (at 50.0 µM), 68.2%.

(Values after PubChem BioAssay (NCI).)
